SNCA viab count: GF-AFC viability counterscreen for inhibitors of alpha-synuclein gene (SNCA) expression; HEK-293-SNCA-luc viability, GF-AFC fluorescence, 24 h; Potency, µM (titrated, usually from 57.1 µM), for inactives: at the top dose activity change, negative = cytotoxicity, usual class: cytotoxic; 150,000 tested, 0.12% active; AID 1671193, 2021;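 further: potency means the concentration at half of the fitted maximal effect; 0% = DMSO-treated cells and -100% = medium-only wells without cells; nearly all actives have a fitted effect of over 30% in size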
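HEK-293-SNCA-luc cells (1500/well) plated 24 h, then exposed 24 h to a dilution series; GF-AFC added 30 min at 37C, fluorescence 405/540 nm; normalised to medium-only and DMSO wells, Hill fit.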
SNCA expr inhib: Primary qHTS assay for inhibitors of alpha-synuclein gene (SNCA) expression. HEK-293 SNCA-luciferase knock-in, luminescence, 24 h. Potency, µM (titrated, usually from 57.2 µM), for the others: top-dose activity change, negative = inhibition, most hits filed as inhibitors. 140,000 tested, 0.17% active;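 further: potency means the concentration at half of the fitted maximal effect; plate controls were DMSO cells for no effect and cell-free wells for full effect; nearly all actives have a fitted effect of over 45% in size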
IP6K1 inhibitor: Primary qHTS assay for small molecule inhibitors of Inositol hexaphosphate kinase 1 (IP6K1). Inositol hexakisphosphate kinase 1 (Homo sapiens), Q92551. IP6K1 kinase, ADP-Glo luminescence, 2 h; hits give low values. activity change, % (series mostly up to about 58 µM). 140,000 tested, 0.81% active; in the data active means activity change below about -25%; further: on the % scale 0 is the no-effect control and ±100 the full control effect
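ADP-Glo luminescence measures ADP made by human IP6K1 during a 2 h RT reaction with ATP/IP6 (mix at 1.3 mM/130 uM); top library doses 57.5 and 19.1 uM final.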
KDM5B inh: Primary screen for KDM5B Histone Demethylases FDH-coupled qHTS. Lysine-specific demethylase 5B (Homo sapiens), Q9UGL1. KDM5B demethylase, FDH-coupled NADH fluorescence (FDH is formaldehyde dehydrogenase). Potency, µM (highest dose often 57.7 µM), usual class: inhibitors. 220,000 tested, 2.6% active; further: potency means the concentration at half of the fitted maximal effect; 0% is about no effect; nearly all actives have a fitted effect of over 70% in size
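Inhibition is measured as reduced NADH fluorescence generation from FDH coupling to formaldehyde release. Truncated KDM5BΔAP at 200 nM final acts on H3K4me3 peptide (12.5 µM in substrate mix) in pH 7.5 HEPES buffer with Tween-20, 30 min, room temperature.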
An asterisk follows results filed as active; i = inactive; ? = inconclusive; . = no result given; [ ] = remark or other dose. Hits are enriched below; roughly 2.9% of the tested compounds scored in any of these assays. Unless noted, the call rests on the fitted dose curve; in most records, active means well fitted curve in the direction sought with a large enough effect; inconclusive means small, poorly fitted or top-dose-only effect, or another doubt; inactive means no such curve, though single readings can be large; an effect the other way counts as inactive or inconclusive.

SMILES	SNCA viab count	SNCA expr inhib	IP6K1 inhibitor	KDM5B inh
Cc1ccc(-c2cc3c(=O)n(CCNC(=O)c4nn(C)c5ccccc45)ccn3n2)cc1C	-11.3%	31.1%	-11.8	22.4µM*
CC(C)N1CCN(c2ccc3nnc(C4CCC4)n3n2)CC1	-1.3%	-12.2%	5.5	28.2µM*
CC(=O)N1CC(CO)C2(CCN(Cc3cccc(C#N)c3)CC2)C1 (centres undefined)	0.3%	8.1%	6.1	i
COc1ccc(CN2Cc3[nH]cnc3C[C@H]2c2nc(-c3ccc4ccccc4c3)no2)cc1	-14.7%	14.2%	9.9	15.8µM*
COCCNC(=O)C[C@@H]1C[C@@H](C(C)C)[C@H](CNS(=O)(=O)c2ccc(OC)cc2)C=C1C	-8.3%	4.7%	-0.8	22.4µM*
COCCCNC(=O)c1ccc2c(c1)n(Cc1ccc(OC)cc1)c(=O)c1ccnn12	11.6%	4.8%	-0.4	i
CNC(=O)CCn1ncc2cc(OCc3ccccc3-c3cnc(OC)nc3)ccc21	-0.5%[87.6 µM]	-12.7%[87.6 µM]	-8.3	?
CCc1nc2nccc(-c3ccsc3)n2n1	11.2%	4.6%	-3.3	25.1µM*
Cc1nc2c(s1)C[C@]1(C)CCC([C@H](C)C(=O)N3CCOCC3)[C@H](O)[C@H]1[C@@H]2C (some centres undefined)	2.6%[87.6 µM]	36.5%[87.6 µM]	-9.8	i
O=C(N[C@H](Cc1ccccn1)C1CC(O)C1)c1cccc2c1NCCC2 (some centres undefined)	7.1%	28.9%	-4.4	31.6µM*
CCc1nn(-c2ccc(OC)cc2)c(Oc2cccc(F)c2)c1CCC(=O)N(CC)CC	-1.5%	19.0%	-0.7	i
CC(C)Nc1nccc(C2(c3ccccc3Cl)CCNCC2)n1	-1.2%	12.3%	-3.2	?
COc1ccc(OC)c(CNC(=O)c2nn(C)c3c2CSc2ccccc2-3)c1	10.9%	-5.9%	35.2	?
COCCNc1ncccc1-c1noc([C@@H]2CCCN2C2CCN(C)CC2)n1	-5.8%[87.6 µM]	12.6%[87.6 µM]	2.2	31.6µM*
CC(C)(C)c1ccc(NC(=O)CCc2ncc(-c3ccccc3F)o2)cc1	.	.	.	i
COCC(=O)Nc1ccc(-c2noc([C@@H]3CCCN3Cc3ccc(OC(F)(F)F)cc3)n2)cn1	-9.1%	7.1%	12.9	i
COc1cccc(-c2cc3c(=O)n(CCNC(=O)c4cc(F)cc(F)c4)ccn3n2)c1	-23.5%	15.4%	-12.0	i
C=CCOC(=O)C1=C(C)N=C2SC=C(CC(=O)N3CCCC3)N2C1c1ccc(OC)cc1OC (centres undefined)	-12.1%	-14.2%	3.8	28.2µM*
COc1ccc(S(=O)(=O)NC[C@@H]2C=C(C)[C@H](CC(=O)N3CCN(c4ccccn4)CC3)C[C@H]2C(C)C)cc1	?	?	-4.5	28.2µM*
COC[C@@H]1CN(c2ncccn2)C[C@H]1C(=O)N(C)Cc1ccco1	-15.0%	-11.5%	16.8	17.8µM*
NC(=O)Cn1ccc2cc(OCC3CCN(C(=O)COc4ccccc4)CC3)cnc21	-2.0%[87.6 µM]	17.4%[87.6 µM]	-8.0	35.5µM*
Cc1noc(C)c1-c1cc(-c2cccc(N3CCOCC3)c2)cn2cncc12	-5.7%[87.6 µM]	5.1%[87.6 µM]	-13.1	35.5µM*
O=C(NCc1ccnc2[nH]ccc12)c1cccc(Cl)c1	0.1%[87.6 µM]	17.2%[87.6 µM]	2.8	35.5µM*
NC1CCCCN(C(=O)CCc2nc3ccccc3[nH]c2=O)C1 (centres undefined)	0.4%	14.9%	-6.3	?
COc1cc2c(cc1OC)C(C[C@H]1CN(C(=O)c3ccco3)CC[C@H]1CC(=O)O)=NCC2	21.9%	11.3%	21.5	28.2µM*
SMILES	SNCA viab count	SNCA expr inhib	IP6K1 inhibitor	KDM5B inh
COc1ccc(CN(CC(=O)NCc2ccc(F)cc2)C(=O)CCC(=O)Nc2ccccn2)cc1	.	.	.	i
CNc1cc(C)nc(N2C[C@H]3CN(C(=O)N(C)C)C[C@@]3(C(=O)O)C2)n1	0.1%	26.5%	10.6	22.4µM*
Cc1cc(-c2cc(-c3cccs3)nc3c(C)noc23)ccn1	-12.6%[87.6 µM]	-31.7%[87.6 µM]	-15.4	28.2µM*
COc1cc(-c2ccnc3nc(-c4cccs4)nn23)cc(OC)c1OC	-1.0%	71.5%	1.3	14.1µM*
COc1ccc(CN2CCNC(=O)C2CC(=O)NC2CCOCC2)c(F)c1 (centres undefined)	.	.	.	i
COc1cc(NC(=O)Cn2c(N3CCC(C)CC3)nc(C)cc2=O)cc(OC)c1	-17.9%	?	14.6	i
Cn1nc(C2CCCNC2)c2c(C(=O)NC3CC3)cc(C3CC3)nc21 (centres undefined)	9.9%	4.2%	2.4	89.1µM*
O=C(NC1CCCCC1)O[C@@H]1CO[C@H]2[C@@H]1OC[C@@H]2Nc1nccc(-c2cccs2)n1	?	-3.8%[87.6 µM]	-2.4	31.6µM*
COc1ccccc1-c1cnc2n[nH]c(-c3ccccc3)c2n1	9.3%[87.6 µM]	?	16.8	35.5µM*
Cc1ccc(N2CC(NC(=O)c3cccs3)CC2=O)cc1 (centres undefined)	-6.8%	-13.4%	2.9	i
CC(C)c1ccc(S(=O)(=O)c2nnn3c2nc(N2CCCCC2)c2ccccc23)cc1	0.5%	-26.0%	10.2	89.1µM*
Cn1c(CCN2CCCCC2)nc2cc(NC(=O)c3ccccc3)ccc21	.	.	.	i
O=c1cc(CN2CCN(c3ccccc3)CC2)occ1OCc1ccccc1	.	.	.	i
Cc1cc(C(=O)N2CCCC(CCc3c(F)cccc3F)C2)c(=O)n(C)c1C (centres undefined)	-21.1%	2.9%	18.1	i
COc1ccc(CCC(=O)N[C@@H]2CN(c3ncccn3)C[C@H]2CO)cc1	1.7%	-6.1%	12.9	22.4µM*
COc1ccccc1-c1cnc(Nc2cc(F)cc(N3CCOCC3)c2)c2c1CCO2	-14.2%[87.6 µM]	-3.1%[87.6 µM]	-12.6	?
COc1nccnc1NC1CCN(C(=O)Cc2ccccc2F)CC1	-13.1%	-22.0%	-3.2	35.5µM*
Cc1ccc(-c2nnc([C@H]3CCN(c4nccc(C(F)(F)F)n4)C3)o2)cc1	3.9%[87.6 µM]	-17.7%[87.6 µM]	12.2	20µM*
COCCNc1nc2c(S(=O)(=O)c3ccc(C)c(C)c3)nnn2c2ccccc12	8.5%	6.3%	10.1	79.4µM*
